Screens: PubChem BioAssay, National Center for Advancing Translational Sciences (NCATS)
Pf growth 48h = Primary qHTS for delayed death inhibitors of the malarial parasite plastid, 48 hour incubation; AID 504832, 2011; Potency, µM (top dose mostly 28.7 µM), inactives show at the top dose activity change, negative = inhibition, hits mostly inhibitors; P. falciparum luciferase growth in erythrocytes, 48 h; actives 5.9% (n = 310,000)
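Compounds are pin-transferred into medium, infected erythrocytes (2% hematocrit, 0.1% parasitemia final) are added, and plates sit one parasite generation at 37 C in 5% CO2. Detection reagent is then added and luminescence measured.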
VACV mCherry inh = qHTS for Stage-Specific Inhibitors of Vaccinia Orthopoxvirus: mCherry Reporter Primary qHTS; Vaccinia virus mCherry reporter infection, fluorescence; Potency, µM (titrated, usually from 36.5 µM), for the others: top-dose activity change, negative = inhibition, actives largely listed as inhibitors; actives 0.63% (n = 310,000); AID 720579, 2013; calls by dose curve; tested in A549 cells; also: nearly all actives have a fitted effect of over 35% in size
Vaccinia Venus = qHTS for Stage-Specific Inhibitors of Vaccinia Orthopoxvirus: Venus Reporter Primary qHTS; Vaccinia virus Venus reporter expression, fluorescence; Potency, µM (titrated, usually from 36.5 µM), without a hit: top-dose activity change, negative = inhibition, hits mostly inhibitors; actives 0.46% (n = 330,000); AID 720580, 2013; calls by dose curve; tested in A549 cells; also: nearly all actives have a fitted effect of over 30% in size
AMA1 RON2 block = qHTS for Inhibitors of AMA1-RON; Towards Development of Antimalarial Drug Lead: Primary Screen | Plasmodium falciparum AMA1 (3D7) - RON2 peptide interaction | AlphaScreen AMA1-biotinylated RON2 peptide binding | Potency, µM (highest dose often 58.2 µM), inactives show at the top dose activity change, negative = inhibition, actives largely listed as inhibitors | actives 0.2% (n = 360,000) | AID 720542, 2013;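 also: 0% = vehicle wells and -100% = peptide control; nearly all actives have a fitted effect of over 45% in size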
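AMA1 (3D7) with his tag at 25 nM final met compounds first, then biotinylated RON2 peptide at 25 nM; detection used donor plus acceptor beads, 10 µg/mL apiece, read by AlphaScreen after 30 min at room temperature.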
Pf growth 96h = Primary qHTS for delayed death inhibitors of the malarial parasite plastid, 96 hour incubation; P. falciparum luciferase reporter growth, 96 h; Potency, µM (series often up to 28.7 µM), inactives show at the top dose activity change, negative = inhibition, usual class: inhibitors; actives 6.9% (n = 320,000)
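Luminescence readout: decreased luciferase signal marks inhibited growth of reporter-expressing P. falciparum in infected red cells (2% hematocrit, 0.05% parasitemia final), exposed to compound two generations (96 h, 37 C, 5% CO2).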
Active calls of the source: *; [ ] = remark or other dose. Shown are actives, neighbours in structure and some others; about 8.7% of the full set was active somewhere. Unless noted, calls follow the shape of the dose curve; as a rule, active = well fitted curve in the direction sought with a large enough effect; inconclusive = small, poorly fitted or top-dose-only effect, or another doubt; inactive = no such curve, though single readings can be large; an effect the other way counts as inactive or inconclusive. Unless noted, % is scaled to controls: 0 for no effect and ±100 for the full control effect; potency is read from the fitted curve at half-maximal effect.

How did CCCCN(CCC#N)c1ccc(/C=C/c2ccnc3ccccc23)cc1 do in these assays?
VACV mCherry inh: inconclusive; Vaccinia Venus: -7%

How did O=C(CCc1ccccc1)NCCc1csc(-c2cccc(F)c2)n1 do in these assays?
VACV mCherry inh: -13%; Vaccinia Venus: 3%

Results for Nc1nc(-c2ccc(-c3ccccc3)cc2)cs1 ?
Pf growth 48h: inactive; VACV mCherry inh: inconclusive; Vaccinia Venus: inconclusive; AMA1 RON2 block: 3%; Pf growth 96h: 472%

How did Cc1ccc2c(c1)-c1nc(-c3ccc(Cl)cc3)cc(-c3coc4ccccc4c3=O)c1CO2 do in these assays?
VACV mCherry inh: -14%; Vaccinia Venus: -5%

Results for COc1ccc(C(=O)CSC2=C(C#N)C3(CCCCC3)C(C#N)=C(N)N2)cc1 ?
Pf growth 48h: 12µM*; AMA1 RON2 block: -11%; Pf growth 96h: 4%

How did C=Cc1ccc(CN2C(=O)N(c3cccc(Cl)c3)S(=O)(=O)c3ccccc32)cc1 do in these assays?
VACV mCherry inh: -9%; Vaccinia Venus: -17%

How did O=C(NCc1ccco1)c1ccc(Cl)c(S(=O)(=O)N2CCOCC2)c1 do in these assays?
Pf growth 48h: 2.3µM*; AMA1 RON2 block: -5%

How did COc1ccccc1NC(=S)N1C2CCC1CC(NC(=O)NC13CC4CC(CC(C4)C1)C3)C2 (stereo not given) do in these assays?
Pf growth 48h: inconclusive; VACV mCherry inh: inconclusive; Vaccinia Venus: -29%; AMA1 RON2 block: -11%; Pf growth 96h: 4.7µM*

Results for CC(=O)Oc1ccccc1N(C(C)=O)S(=O)(=O)c1ccc(C)cc1 ?
Pf growth 48h: 11%; AMA1 RON2 block: -3%; Pf growth 96h: inconclusive

Results for NC(=O)C(Cc1ccccc1)NS(=O)(=O)c1ccc(N2CCCC2=O)cc1 (stereo not given) ?
Pf growth 48h: -4%; VACV mCherry inh: inactive; Vaccinia Venus: -14%; AMA1 RON2 block: 2%; Pf growth 96h: 9.3µM*

Results for C=CCSc1ncccc1C(=O)NCc1ccccc1 ?
Pf growth 48h: 18%; VACV mCherry inh: -15%; Vaccinia Venus: -15%; AMA1 RON2 block: -1%; Pf growth 96h: 12µM*

How did Nn1c(-c2ccc(F)cc2)nc2ccccc2c1=O do in these assays?
Pf growth 48h: 29%; AMA1 RON2 block: -10%; Pf growth 96h: inconclusive

Results for COc1ccc(C(CNC(=O)C(C)Oc2ccc(Br)cc2)N2CCCC2)cc1 (stereo not given) ?
Pf growth 48h: 12µM*; VACV mCherry inh: 0%; Vaccinia Venus: -11%; AMA1 RON2 block: -10%; Pf growth 96h: inconclusive

Results for C/C(O)=C1\C(=O)[C@@H]2[C@H]3c4c[nH]c5cccc(c45)C[C@H]3C(C)(C)N2C1=O ?
VACV mCherry inh: inactive; Vaccinia Venus: -12%[60.7 µM]

Results for CCc1ccc(NC(=O)Cn2c(=O)n(CCCCC(=O)NCCc3ccccc3)c(=O)c3ccccc32)cc1 ?
VACV mCherry inh: -15%; Vaccinia Venus: -16%

Results for CCOc1cc(C(=O)Nc2ccc(-c3nc4cc(Cl)ccc4o3)cc2)cc(OCC)c1OCC ?
VACV mCherry inh: -1%; Vaccinia Venus: -3%

What do the screens show for `Cc1ccc(N2CCN(C(=O)Cn3ncc4c([nH]c5ccc(C)cc54)c3=O)CC2)c(C)c1`?
VACV mCherry inh: 5%; Vaccinia Venus: 1%

What do the screens show for `O=C(C1CCN(c2nc3ccc(Br)cc3s2)CC1)N1CCC2(CC1)OCCO2`?
Pf growth 48h: 41%; Vaccinia Venus: -27%; AMA1 RON2 block: 4%; Pf growth 96h: 4.7µM*
